# This is part of a sample that, as a whole, favours compounds with a hit. Of some 83,000 tested, about 20% had one in any assay.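 Plates (96-well) were seeded with cells, treated with compound at one concentration, and incubated for 48 hours before percent growth was determined.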 Values without a mark were called inactive. Active and inactive are the calls of the source. Rule for the calls: active = growth percent below 10; inactive = the rest.
# Tested on: UO-31 renal
# Test: NCI-60 one-dose screen, 48 h (100 = growth as untreated, 0 = no growth, -100 = all killed)
# Details: 10 µM unless noted
row,Structure (SMILES),growth
1,COc1ccc2c(c1)CC[C@@H]1[C@@H]2CC[C@]2(C)[C@@H](O)C(=O)C[C@@H]12,85.2%
2,C[C@@H]1CN(c2nc3c(cc2F)c(=O)c(C(=O)O)cn3C(C)(C)C)C[C@H](C)N1,94.2%
3,NS(=O)(=O)c1ccc(-n2ncc3c(NC4CCCCC4)ncnc32)cc1,0.88% (active)
4,CCOC(=O)C1=CCC(n2cc(C)c(=O)[nH]c2=O)O1 (stereo not given),96.9%
5,O=CNc1ccc2c(c1)Cc1cc([N+](=O)[O-])ccc1-2,33.3%
6,CC(=O)[C@H]1CC[C@H]2[C@@H]3C[C@H](C)C4=CC(=O)CC[C@]4(C)[C@H]3C(=O)C[C@]12C,87%
7,Cc1ccc2nc(SCC(=O)Nc3ccc(-c4nc5ccccc5s4)c(Cl)c3)[nH]c2c1,95%
8,Cc1ccc(C(=O)Cc2ccccc2)c(O)c1,86.4%
9,ICCC(c1ccccc1)(c1ccccc1)c1ccccc1,49.6%
10,c1ccc(CN=C(NCc2ccccc2)NCc2ccccc2)cc1,61.3%
11,Oc1ccc(/C=N/Nc2nc3ccccc3s2)c(O)c1,10.2%
12,O=C(CC(C(=O)c1ccccc1)N1CCN(Cc2ccccc2)CC1)c1ccccc1 (stereo not given),80%
13,CC(NC(N)=S)c1ccccc1 (stereo not given),93.2%
14,C[C@]12CCC(=O)C=C1CC[C@H]1[C@@H]3C[C@@H](O)[C@](O)(C(=O)CO)[C@@]3(C)C[C@H](O)[C@@]12F,74.1%
15,O=C(Nc1ccc2c(c1)C(=O)c1ccccc1-2)c1ccccc1,69.7%
